{
  "source": "PubChem BioAssay (NCI)",
  "note": "Compounds without any hit were thinned out: in the full panel of roughly 83,000, 20% have a hit.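 Compound tested at a single concentration for 48 hours in 96-well plates; a percent growth value below 10 was scored as active.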 The source made the active and inactive calls.",
  "data": [
    {"system": "MDA-MB-435 melanoma", "experiment": "NCI-60 one-dose screen, 48 h (100 = growth as untreated, 0 = no growth, -100 = all killed)", "conditions": "10 µM unless noted", "values": [
      {"smiles": "CC1Cc2cc(F)ccc2-n2cccc21", "note": "(stereo unspecified)", "growth": "96.9% (inactive)"},
      {"smiles": "Cc1c(O)c(N=Nc2ccc(C(=O)O)c(O)c2)c2ccccc2c1O", "growth": "106% (inactive)"},
      {"smiles": "COc1ccc(-c2nc(Nc3nc4ccccc4[nH]3)nc(N)c2C#N)cc1", "growth": "117% (inactive)"},
      {"smiles": "CC(C)(C)c1ccc([I+]c2ccc(C(C)(C)C)cc2)cc1", "growth": "-49.1% (active)"},
      {"smiles": "C=CN(C)S(C)(=O)=O", "growth": "-35.4% (active)"},
      {"smiles": "CCOC(=O)C1CCCN1C(=O)C1(NC(C)=O)CCCC1", "note": "(stereo unspecified)", "growth": "103% (inactive)"},
      {"smiles": "COc1cc(OC)c(NC(=O)n2ncc3cc(Nc4ncnc5ccccc45)ccc32)cc1Cl", "growth": "105% (inactive)"},
      {"smiles": "Cc1ccc([C@@H]2C[C@H](O)Cc3ccccc3N2)s1", "growth": "103% (inactive)"},
      {"smiles": "CCCCCCCCCCC1OC(C)CC(C)O1", "note": "(stereo unspecified)", "growth": "107% (inactive)"},
      {"smiles": "CCc1c(C)c2ccc(OCC(=O)N=Nc3c(O)[nH]c4ccccc34)c(C)c2oc1=O", "growth": "0.887% (active)"},
      {"smiles": "COc1ccccc1Cn1cc2c(c1)-c1oncc1CC2", "growth": "-53.7% (active)"},
      {"smiles": "CC[C@H](Nc1ncnc2nc[nH]c12)c1nc2cccc(NCc3ccc(C(=O)NO)nc3)c2c(=O)n1-c1ccccc1", "growth": "25.4% (inactive)"},
      {"smiles": "COc1ccc(CNCCCN2C(=O)c3ccc4c5c(ccc(c35)C2=O)C(=O)N(CCCNCc2ccc(OC)c(OC)c2OC)C4=O)c(OC)c1OC", "growth": "-87.5% (active)"},
      {"smiles": "O=C(N/N=C/c1coc2ccccc2c1=O)c1cc2oc(-c3ccccc3)cc2[nH]1", "growth": "100% (inactive)"},
      {"smiles": "CCOC(=O)c1cc(C(=O)c2ccc(Br)cc2)n2cc(C)cc(C)c12", "growth": "102% (inactive)"},
      {"smiles": "O=C(/C=C1\\C(=O)N(Cc2ccccc2)c2ccccc21)c1ccc(OCCN2CCCCC2)cc1", "growth": "96.1% (inactive)"}
    ]}
  ]
}
